Molecules are shown by their SMILES. Among all 120,000 compounds or so, fewer than 10 were called active. Not shown: some 4% with an inconclusive outcome. Calls follow the shape of the dose curve; as a rule, active = well fitted curve in the direction sought with a large enough effect in the signal ratio (not every such curve was filed as active); inconclusive = small, poorly fitted or top-dose-only effect, or a change in a side signal; inactive = no such curve, though single readings can be large or run the other way; the % refers to the signal ratio. Not all results are given here.

Inositol monophosphatase 1 (Rattus norvegicus), sequence (P97697 whole entry, looked up): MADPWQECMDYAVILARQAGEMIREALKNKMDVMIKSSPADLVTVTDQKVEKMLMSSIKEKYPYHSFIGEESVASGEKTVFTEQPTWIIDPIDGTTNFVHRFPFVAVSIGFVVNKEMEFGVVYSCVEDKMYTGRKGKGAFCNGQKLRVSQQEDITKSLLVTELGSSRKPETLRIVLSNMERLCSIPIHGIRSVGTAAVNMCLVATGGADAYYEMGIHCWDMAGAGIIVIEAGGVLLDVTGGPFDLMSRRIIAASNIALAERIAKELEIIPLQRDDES

The target of the test is Inositol monophosphatase 1 (Rattus norvegicus) (UniProt P97697). The test is described as follows: qHTS Assay for Identifying the Cell-Membrane Permeable IMPase Inhibitors.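 Also: higher means more IMPase inhibition seen as more IP1 and lower FRET ratio.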 As to conditions: CHO-M1 cells, HTRF TR-FRET ratio; series mostly up to 46.1 µM. An excerpt:
NCGC IMPase Assay Overview
Lithium has been widely used for the treatment of bipolar disorder. But lithium has a narrow therapeutic index and it can cause side effects such as thirst, weight gain, tremor, polyuria and memory problems. Although the mechanism for lithium action in treatment of bipolar disorder is still not fully understood, inhibition of inositol monophosphatase (IMPase) and the subsequent depletion of the inositol pool in living cells have been implicated as the primary therapeutic benefit of lithium therapy. Therefore, a selective IMPase inhibitor with reduced side effects might be a good drug candidate to replace lithium for the treatment of bipolar disorder. Several IMPase inhibitors have been discovered previously. However, they are not suitable for therapeutic use because of their poor cell membrane penetrability or oral bioavailability; the development of new cell-permeable IMPase inhibitors is needed.
IMPase catalyzes the hydrolysis of inositol-1-phosphate (IP1) to release free inositol. Binding of an agonist to a Gq coupled GPCR results in the activation of PLC, which hydrolyzes the PIP2 to form inositol-1,4,5-trisphosphate (IP3) and diacyl glycerol (DAG). While DAG activates protein kinase C (PKC), IP3 triggers the elevation of intracellular free Ca2+. The IP3 is very rapidly inactivated by hydrolysis to IP2, IP1 and then inositol by a series of enzymes including IMPase. Free inositols are used for synthesis of PI and thus start another inositol cycle.
To identify new cell-permeable IMPase inhibitors, we developed a cell-based IMPase assay in which the cytosolic IP1 is measured by a time-resolved fluorescence resonance energy transfer (TR-FRET) assay. In this assay, an IP1 specific antibody is used to detect the labeled IP1 tracer. When the cell lysate contains the elevated IP1 due to the inhibition of IMPase, the TR-FRET between the labeled antibody and IP1 tracer is disrupted resulting in a reduction in the total signal. Since the TR-FRET is used, this cell-based assay is a homogenous assay without cell wash and medium change that is suitable for assay miniaturization and HTS.
NCGC IMPase Assay Protocol Summary
A Chinese hamster ovary (CHO) cell line stably expressing the M1 receptor (CHO-M1) was obtained from ATCC and maintained in F-12 Kaighn's media (Invitrogen, Carlsbad, CA, 21127) supplemented with 10 % FBS, 100 units/ml penicillin, 100 ug/ml streptomycin and 250 ug/ml geneticin at 37C, 5% CO2 in a humidified atmosphere. Before the assay, aliquots of cells were frozen and stored at -135C. The assay was performed in 1536-well format. Data are reported for both the ratio of the two emission wavelengths, and also for the component 'donor' channel, Em2=620. […] AC50 values were determined from concentration-response data modeled with the standard Hill equation.
IMPase 1536-well assay protocol:
(1) Plate 4 ul/well (2000 cells) of cell suspension from frozen CHO-M1 Cells in white, tissue culture treated 1536-well plates that are cultured at 37C, 5 % CO2 for 16 to 30 hours.
(2) Add 23 nl/well of compound in DMSO solution. The final titration for each compound was between 0.6 nM and 46 uM.
(3) Add 1 ul of carbachol (50 uM in stimulation buffer containing10mM HEPES, 1mM CaCl2, 0.5 mM MgCl2, 4.2 mM KCl, 146 mM NaCl, 5.5 mM glucose, 50mM LiCl, pH 7.4.
(4) Incubation at 37C, 5 % CO2 for 30 min.
(5) Add 1 ul/well of d2-conjugated IP1 (d2-IP1) and 1 ul/well of Eu+ cryptate conjugated anti-IP1 antibody (Eu+-Ab) prepared in the cell lysis buffer, both from the IP-One kit (Cisbio, MA).
(6) Incubate at room temperature for 10 minutes.
(7) Detect the assay plate (Ex = 320, Em1 =665 and Em2 620) in a ViewLux plate reader.
inositol monophosphatase, IMPase, IMPase inhibitor, lithium, bipolar disorder, IP-One, HTRF, qHTS, NIH roadmap, NCGC
Note: In the gene ID and protein GI references for this assay, rat IMPase is referenced instead of hampster as hamster accession numbers were not available.
In general terms: In qHTS, concentration-response curves come from the screen itself.
On to `O=C(Nc1ccc(O)c(-c2nc3ccccc3o2)c1)c1ccc(-c2cccc(Cl)c2)o1`, for which the outcome was inactive.

On to `CC1CCCCN1CC(=O)N1CCCc2c1c(=O)oc1ccc(OCc3ccccc3)cc21` (stereo not drawn), for which the result was inactive.

For `COc1ccc(C2(Nc3cccc(F)c3)C(=O)c3ccccc3C2=O)cc1`, the outcome was inactive.

As for `Cc1ccc(C(=O)CSc2nc(-c3ccccc3)nc3c2CCCC3)c(C)c1`, the result was inactive.

Consider `CCOc1ccc(S(=O)(=O)N/N=C(\C)c2ccc(Cl)c(Cl)c2Cl)cc1`, for which the outcome was inactive.

In the case of `Cc1ccc(C(=O)CC2(O)C(=O)N(CCc3ccccc3)c3ccc(Br)cc32)cc1` (stereo not drawn), the result was inactive.

Turning to `COc1ccc2oc(-c3cccc(NC(=O)CSc4ccc(Cl)cc4)c3)nc2c1`, the outcome was inactive.

With `CCCC(=O)Nc1ccc2oc(-c3ccc(O)c(Br)c3)nc2c1`, the result was inactive.

Turning to `COc1cccc(C(=O)Nc2ccc3oc(-c4ccc5ccccc5c4)nc3c2)c1`, the result was inactive.

As for `Cc1cccc(C(CC(=O)NCC2(c3ccccc3)CCCC2)c2ccccc2)c1O` (stereo not drawn), the result was inactive.

In the case of `Cc1ccc(OCC(=O)Nc2ccccc2Sc2ccc(Cl)cc2)c([N+](=O)[O-])n1`, the result was inactive.

In the case of `CN(C(=O)CSc1nnc(-c2n[nH]c3ccccc23)o1)c1ccccc1`, the result was inactive.

As to `CC(=O)NC(Cc1ccccc1)C(=O)NC1CCN(c2ncccc2[N+](=O)[O-])CC1` (stereo not drawn), the result was inactive.

As for `COc1ccc(/C=C/C(=O)OCC(=O)NCc2cccs2)cc1OC`, the result was inactive.

For the compound `COc1ccc(S(=O)(=O)Nc2cc3c(C(=O)OC(C)C)c(C)oc3c3ccccc23)cc1`, the result was inactive.

Turning to `CCOC(=O)c1c(C)oc2ccc(N(C(=O)c3ccncc3)S(=O)(=O)c3ccc(CC)cc3)cc12`, the result was inactive.

For the compound `CCCCOC(=O)/C(C#N)=C/c1ccc(-c2cccc(C(F)(F)F)c2)o1`, the outcome was inactive.

Turning to `CCc1ccccc1NC(=O)CSc1nc(C)c(C(=O)Nc2ccccc2)c(-c2ccc(Cl)cc2)c1C#N`, the result was inactive.

Consider `Oc1ccccc1-c1nc(/C=C/c2ccc(F)cc2)no1`, for which the result was inactive.

Regarding `COc1ccc(NC(=O)CSC2=Nc3ccccc3C3=NC(CC(=O)NCc4ccccc4OC)C(=O)N23)cc1Cl` (stereo not drawn), the result was inactive.

Take `COc1ccc(C(C(=O)NC2CCCCC2)N(C(=O)CCl)c2ccccc2Cl)cc1` (stereo not drawn): the result was inactive.

Turning to `COc1ccc(S(=O)(=O)NCCc2cc3ccc(C)c(C)c3[nH]c2=O)cc1`, the result was inactive.

For the compound `COc1ccc2c(CN3CCN(S(=O)(=O)c4cccs4)CC3)cc(=O)oc2c1`, the outcome was inactive.

With `CC(=O)Nc1ccc(NC(=O)CSc2nnc3c4cc(Br)ccc4n(C)c3n2)cc1`, the outcome was inactive.

In the case of `CCc1ccccc1NS(=O)(=O)c1ccc2nc(-c3ccccc3)[nH]c2c1`, the result was inactive.

With `COC(=O)c1ccc(-c2nc3cc(NC(C)=O)ccc3o2)cc1`, the outcome was inactive.

With `CCCOc1ccc(NC(=O)C2OC3OC(C)(C)OC3C3OC(C)(C)OC23)cc1` (stereo not drawn), the outcome was inactive.

Take `O=C(Nc1nnc(SCc2ccccc2Cl)s1)c1cccc([N+](=O)[O-])c1`: the outcome was inactive.

Regarding `CC1=C(C(=O)OCc2ccc(C)cc2)C(c2c(Cl)cccc2Cl)CC(=O)N1` (stereo not drawn), the outcome was inactive.

For the compound `CC(C)Cn1c(-c2ccc(S(=O)(=O)N3CCOCC3)cc2)csc1=Nc1cc(Cl)ccc1Cl`, the outcome was inactive.

Turning to `CN(Cc1cccs1)C(=O)Cc1c[nH]c2ccccc12`, the outcome was inactive.

With `CCC(C)c1ccc2oc(-c3ccc(NC(=O)c4cc5ccccc5o4)cc3)nc2c1` (stereo not drawn), the result was inactive.

In the case of `Cc1cc2nc(-c3ccc(NC(=O)c4cc5ccccc5o4)cc3)oc2cc1C`, the outcome was inactive.

On to `COc1cc(C2c3c(oc4ccccc4c3=O)C(=O)N2c2nc(C)c(C)s2)ccc1O` (stereo not drawn), for which the result was inactive.

As to `COc1ccc(C)cc1N(CC(=O)N1CCC(C)CC1)S(=O)(=O)c1ccc(C)cc1`, the result was inactive.

Turning to `Cc1ccc(-c2cc(C(F)(F)F)c(C#N)c(SCC(=O)Nc3ccccc3)n2)cc1`, the outcome was inactive.

For the compound `CN(C)c1ccc(/C=N/N(Cc2ccccc2)c2ccccc2)cc1`, the outcome was inactive.

For the compound `CC(=O)NC1C(Oc2ccc(C)cc2)OC2COC(c3ccco3)OC2C1O` (stereo not drawn), the result was inactive.

`COCCNC(=O)CSc1nc(-c2ccccc2)[nH]c1-c1ccc(C)cc1`: the outcome was inactive.

Regarding `CCOc1ccc(/C=N/NC(N)=S)cc1`, the outcome was inactive.

As to `O=C(CSc1nc(-c2cccc(F)c2)[nH]c1-c1ccccc1)Nc1ccc2c(c1)OCO2`, the outcome was inactive.

`CCc1cccc(C)c1Nc1c(-c2ccc(N(C)C)cc2)nc2ncccn12`: the outcome was inactive.

Turning to `Cc1nnc(SCC(=O)N2CCOCC2)[nH]c1=O`, the outcome was inactive.

In the case of `Cc1cc([N+](=O)[O-])ccc1NC(=O)C1CCCO1` (stereo not drawn), the result was inactive.

With `CCCn1c(NCc2ccc(N(CC)CC)cc2)nc2ccccc21`, the outcome was inactive.

Regarding `COc1ccc(Cl)cc1NC(=O)NCC1CCN(Cc2ccccc2F)CC1`, the result was inactive.

Take `Cc1cc2ccccc2n1CCNC(=O)c1ccc(F)cc1`: the result was inactive.

For `CN(C)CCCO/N=C(\c1ccccc1)c1ccncc1`, the outcome was inactive.

The record behind these values is PubChem BioAssay AID901 (National Center for Advancing Translational Sciences (NCATS), 2007).
